Measurements reported in the OligoGym collection.

Molecular target: COL4A2
Experiment: pooled miR-30 sensor sort-seq; sequence = guide strand
Settings: shRNA
Further: reference of the scale not given here.

Row | Sequence | sensor-assay potency score (higher = more potent)
1 | TAAATTTATAGTGTCCCCGATG | -0.984
2 | TACAGGAAGGGCATGGTGCTGA | -0.213
3 | TTGGTTGTGATTGTTCTGGAAT | -0.89
4 | TTTAATGTCTTTCATTCCTGGC | -0.64
5 | TTTCTCTCCTTTAATGTCTTTC | -0.595
6 | TAGTAGTGGCAGGTGCCGCGGC | -0.784
7 | TGATTGTTCTGGAATCTCCTTT | 0.225
8 | TTTGATAGCTTCGTCGCCTTCT | 0.156
9 | TATCCGATCCACAAACTCCGCC | -0.539
10 | TGTCACAATCTATTTGTCCTGG | 0.235
11 | TTCTCCTGGAGTACCCTTCGTT | -0.712
12 | TTGCATTCGATGAATGGTGTGG | 0.0414
13 | TAGTAGCAGACATCACCAGGGT | 0.056
14 | TCACACACAGAACAGCGGCTGA | -0.772
15 | TTTGTAGTCGTTACACAGGAGG | -1.03
16 | ATCTGTGTCACAATCTATTTGT | -0.377
17 | TAGGGCTTGATCTCGTCCTCGG | -0.228
18 | TACATCTGCATTCCCCAGCGTC | -0.779
19 | TCACATCTGTGTCACAATCTAT | -0.621
20 | TAGGACTTGTCGTTCCGGCTGG | 0.103
21 | TTTACGTCCCTGCAGTCCCGGG | -1.37
22 | TCTATCTCCTTTTAGCCCGGGG | -0.278
23 | TTAAATCTCAGGGACAACGTGG | -0.373
24 | TTGGTCTCCTTTCTGTCCTGGG | -0.772
